Data: PubChem BioAssay AID2320 (National Center for Advancing Translational Sciences (NCATS), 2010)
Results filed as inconclusive are left out. Values without a mark were called inactive. Activity calls are given as the source filed them. Calls come from the whole dose curve.

experiment: A qHTS for Small Molecule Inhibitors of Shiga Toxin (Confirmatory); conditions: Cell-based Shiga toxin protection reporter assay; series mostly up to 38.3 µM; activity, positive = inhibition of toxin: at the top concentration; note: nearly all actives have a fitted effect of over 75% in size; for activity, positive = inhibition of toxin: 0% is about no effect
Potency is the fitted concentration of half-maximal effect.

Row | Structure (SMILES) | activity, positive = inhibition of toxin [%] | Potency
1 | CC[N+](CC)(CCO)CCCN1C(=O)C2CC=C(Cl)CC2C1=O (stereo not drawn) | -10.6 | 
2 | CCCC[C@@H]1C[C@H]1[C@@H](NC(=O)c1ccco1)c1ccc(Cl)cc1 |  | 8.95 µM (active)
3 | O=C(Nc1ccc(Cl)cc1)C1CCN(C(=O)c2cccs2)CC1 | 22 | 
4 | Cc1cnc(NC(=O)c2ccc(-c3nc4ccccc4s3)o2)s1 |  | 17.9 µM (active)
5 | Cn1nccc1C(=O)Nc1sc2c(c1C#N)CCCC2 |  | 20 µM (active)
6 | O=C(NNC(=O)c1nc(Cl)ccc1Cl)c1ccc(F)cc1 | 23.4 | 
7 | Cc1nnc(NC(=O)C2COc3ccccc3O2)s1 (stereo not drawn) |  | 14.2 µM (active)
8 | CC(=O)c1ccc2noc(-c3ccc(F)cc3)c2c1 |  | 11.3 µM (active)
9 | CN1CCN(Cc2ccc(N)cc2)CC1 | 30.4 | 
10 | O=C(NCC1CCCO1)Nc1ccc2c(c1)OCO2 (stereo not drawn) |  | 22.5 µM (active)
11 | Cc1ccc([N+](=O)[O-])cc1NC(=O)CSc1nncn1-c1ccccn1 | 28.7 | 
12 | CNC(=O)c1cccn(Cc2ccc(C(F)(F)F)cc2)c1=O |  | 0.1 µM (active)
13 | Cn1c(=O)c2ncn(CC(=O)NCCOc3ccccc3)c2n(C)c1=O | -16.7 | 
14 | CC(=O)c1cccc(N2C(=O)C3C4CCC(C4=C(C)C)C3C2=O)c1 (stereo not drawn) | -18.1 | 
15 | O=C(Cc1cccs1)Nc1nc(-c2ccc(F)c(F)c2)cs1 |  | 6.34 µM (active)
16 | CC(=O)c1ccc(-c2cccc([C@H]3[C@@H]4C=CC[C@@H](C)[C@@H]4C(=O)N3Cc3ccccc3)c2)cc1 | -17 | 
17 | Cc1cc(C)c2nc(-c3ccccn3)cc(C(=O)NCc3ccco3)c2c1 |  | 15.9 µM (active)
18 | Cc1cccc(C(=O)Nc2scc(CC(C)C)c2C(=O)O)c1 | -17.8 | 
19 | CSc1ccc(/C=C/C(=O)N2CCN(c3ccccn3)CC2)cc1 | -0.0265 | 

Row | Structure (SMILES) | activity, positive = inhibition of toxin [%] | Potency
20 | COc1ccccc1-n1cnnc1SCC(=O)Nc1ccccc1 |  | 22.5 µM (active)
21 | Cc1nn(-c2ccc(Cl)cc2)c(N)c1C(O)(CSc1nccn1C)C(F)(F)F (stereo not drawn) | 53.7 | 
22 | CC(=O)Nc1cccc(NC(=O)CSc2nc3ccccc3o2)c1 | -0.494 | 
23 | CCCCc1ccc(NS(=O)(=O)N(C)C)cc1 | 22.2 | 
24 | O=C(Nc1ccc(/C=C/c2nc3ccccc3o2)cc1)c1ccc(F)cc1 |  | 3.18 µM (active)
25 | COc1ccc(-c2cnc[nH]2)cc1 | 15.5 | 
26 | O=C(NCCN1C(=O)S/C(=C\c2ccc(Cl)cc2)C1=O)c1ccc(F)c(S(=O)(=O)N2CCOCC2)c1 |  | 6.34 µM (active)
27 | CCCc1cc(=O)oc2cc(C)cc(OCC(=O)NCc3ccccn3)c12 | -31.3 | 
28 | COc1ccc(-c2cc(-c3ccccc3O)[nH]n2)cc1OC |  | 2.25 µM (active)
29 | O=C(c1cc2c(s1)-c1ccccc1OC2)N1CCN(c2ccccc2)CC1 | -19.8 | 
30 | Cc1cccc(N2CCN(C(=O)Cc3ccc(Br)cc3)CC2)c1C |  | 14.2 µM (active)
31 | COc1ccccc1N(CCC#N)C(=O)CSc1nc(-c2ccccc2)cn1N | 28.7 | 
32 | Cc1cc(N/C=C\c2nnnn2-c2ccccc2)no1 |  | 22.5 µM (active)
33 | Cc1cccc(Cn2cc(SCC(=O)Nc3nccs3)c3ccccc32)c1 |  | 8.95 µM (active)
34 | CC1(C)Cc2c(cnn2-c2ccccc2)C(NC(=O)CCN2CCCCO2)C1 (stereo not drawn) | 20.1 | 
35 | Cc1nonc1OCCCNc1ccc([N+](=O)[O-])cc1Cl |  | 12.6 µM (active)
36 | COc1ccc(NC(=O)CSc2nccn2-c2cccc(OC)c2)cc1 | -33.2 | 
37 | Cc1cc(C(=O)COC(=O)c2cccn2C)c(C)n1Cc1ccco1 |  | 0.252 µM (active)
38 | Cc1ccc2c(CN3CCCCC3C)cc(=O)oc2c1C (stereo not drawn) |  | 0.01 µM (active)
